# Screening results (PubChem BioAssay)
# MCF10A rereplic: DNA re-replication induction in MCF 10a cells; AID 624296; 350,000 tested, 2.9% active; Potency, µM (titrated, usually from 46.1 µM), without a hit: at the top dose activity, positive = re-replication, most hits filed as activators; MCF 10A DNA re-replication, Hoechst nuclear intensity, 48 h; note: % of control where 0% means no effect; nearly all actives have a fitted effect of over 50% in size
# KB-V1 MDR tox: kills drug-selected multidrug resistant KB-V1 cells; KB-V1 MDR cells viability, CellTiter-Glo, 72 h; Potency, µM (highest dose often 46.1 µM), hits mostly cytotoxic; 400,000 tested, 3.4% active; note: % is set by controls: 0 for no effect and ±100 for the full control effect; nearly all actives have a fitted effect of over 60% in size
#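 Cytotoxicity toward P-gp-expressing KB-V1 cells was determined as loss of CellTiter-Glo luminescence after 72 h at 37 degrees C. Compounds were tested in quantitative HTS format across a concentration range, with curves fitted to normalized data.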
# SW480 rerep: DNA re-replication induction in SW480 cells | SW480 DNA re-replication, Hoechst DNA content imaging, 48 h | Potency, µM (titrated, usually from 46.1 µM), inactives show top-dose re-replication activation, most hits filed as activators | 340,000 tested, 1.8% active | AID 624297; note: % of control where 0% means no effect; nearly all actives have a fitted effect of over 55% in size
#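 Compounds, transferred as 23 nL by pin tool, were incubated with cells for 48 hr; DNA content per nucleus was then quantified by Hoechst staining and fluorescence plate imaging.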
# HT1080 IDH1KD tx: HT-1080 IDH1 knockdown cell toxicity (counter line) | Potency, µM (titrated, usually from 46.1 µM), without a hit: at the highest dose activity, negative = toxicity, most hits filed as cytotoxic | HT-1080 IDH1 knockdown viability, ATP luminescence, 48 h | AID 686971 | 360,000 tested, 2% active;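 note: 0% = DMSO wells and -100% = cell-free medium wells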
#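 CellTiter-Glo luminescence after 48 h compound exposure at 37 degrees C of IDH1-knockdown HT-1080 cells in 5% FBS RPMI. %Activity scaled between DMSO wells and cell-free media wells, with curves fitted and assigned curve classes.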
# HT1080NT lethal: kills 2HG-producing HT-1080-NT fibrosarcoma cells; HT-1080-NT fibrosarcoma viability, CellTiter-Glo ATP luminescence, 48 h; Potency, µM (series often up to 46.1 µM), for inactives: at the highest dose activity, negative = less viability, actives largely listed as cytotoxic; 360,000 tested, 1.6% active;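 note: NT is the 2HG producing partner of a matched IDH1 knockdown line; 0% = DMSO-treated cells and -100% = media-only wells without cells; nearly all actives have a fitted effect of over 55% in size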
#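 A 48-hour cytotoxicity screen used HT-1080-NT cells plated 2 hours before compound delivery. ATP-based CellTiter-Glo luminescence measured viability, normalized to DMSO and no-cell controls.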
# KB-3-1 cytotox: KB-3-1 parental cell cytotoxicity; KB-3-1 viability, CellTiter-Glo ATP luminescence, 72 h; Potency, µM (doses to about 46.1 µM), actives largely listed as cytotoxic; 400,000 tested, 1.4% active; AID 1347075; note: % is set by controls: 0 for no effect and ±100 for the full control effect; nearly all actives have a fitted effect of over 60% in size
#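 KB-3-1 parental drug-naive adenocarcinoma cells in DMEM/10% FBS, incubated 72 h at 37 C with pin-transferred compounds across a concentration series. Viability by CellTiter-Glo luminescence; concentration-response curves fitted after normalization.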
# The depositor's hits bear a star; i = inactive; ? = inconclusive; / = no result shown; [ ] = another dose, or the depositor's remark. Rows were chosen to be rich in hits. Some 7.9% of all compounds tested hit in one or more screens of this group. Calls come from the whole dose curve; as a rule, active = well fitted curve in the direction sought with a large enough effect; inconclusive = small, poorly fitted or top-dose-only effect, or another doubt; inactive = no such curve, though single readings can be large; an effect the other way counts as inactive or inconclusive. Potency is the fitted concentration of half-maximal effect.
SMILES,MCF10A rereplic,KB-V1 MDR tox,SW480 rerep,HT1080 IDH1KD tx,HT1080NT lethal,KB-3-1 cytotox
CCc1ccc(C(=O)Nc2nc3ccccc3[nH]2)cc1,5%,i,?,?,?,?
O=C(CSc1ncnc2c1oc1ccccc12)Nc1ccc2c(c1)OCCO2,22%,16µM*,-2%,-17%,-13%,i
Cc1ccc(F)cc1C(=O)N1CCCC(c2cc(C(=O)Nc3ccccc3Cl)no2)C1 (centres undefined),/,i,/,-70%,?,i
Cc1c(O)cc2c(c1O)C(=O)CC(c1ccccc1)O2 (centres undefined),?,i,7%,23µM*,?,?
CCOC(=O)C1CCCN(S(=O)(=O)c2csc(C(N)=O)c2)C1 (centres undefined),/,i,/,/,/,i
COC(=O)c1ccccc1NC(=O)NCc1ccc2c(c1)CCN2C(=O)c1ccccc1,/,i,/,/,/,i
Cc1cccc2cc(C(c3nnnn3CC3CCCO3)N3CCc4ccccc4C3)c(=O)[nH]c12 (centres undefined),8%,?,0%,-1%,-5%,i
Oc1c(C(Nc2ccccn2)c2cccnc2)cc(Cl)c2cccnc12 (centres undefined),23µM*,i,6.5µM*,?,?,?
Cc1ccc(NC(=O)CSC2=C(C#N)C(c3ccco3)C3=C(CCCC3=O)N2)cc1 (centres undefined),?,i,-1%[9.22 µM],4%,-2%,i
Cc1c(Cl)cccc1NC(=O)CSc1ncnc2c1sc1ccccc12,/,i,/,/,/,i
COc1ccc(CNc2nc(-c3ccco3)nn2S(=O)(=O)c2ccc(Cl)cc2)cc1OC,/,i,/,/,/,i
CN(C(=O)c1oc(=O)c2ccccc2c1-c1ccccc1)c1cccc(Cl)c1,/,i,/,/,/,i
CCCCNC(=O)C(NC(=O)c1cccc(C(F)(F)F)c1)C(=O)c1ccccc1 (centres undefined),/,i,/,8%,13%,i
CC(=O)N1CCc2c(sc(NC(=O)Cc3ccc(F)cc3)c2C#N)C1,13%,i,-11%,0%,2%,i
COc1cccc(-c2noc(CCCC(=O)NC3CCCC3)n2)c1,-1%,i,21µM*,-14%,-2%,i
CC(=O)c1cnc2n(c1=O)CCS2,-17%,i,13µM*,0%,-8%,i
CCCc1[nH]n(-c2ccc(F)cc2)c(=O)c1C=Nc1cccc(F)c1,?,?,?,15µM*,7.3µM*,5.8µM*
O=S(=O)(c1ccccc1)n1nc(-c2ccco2)nc1NCc1ccccc1,/,i,/,/,/,i
COC(=O)c1cn(C(=O)c2ccc(C)cc2)c2ccccc12,4%,i,7.3µM*,-17%,-18%,i
CC(C)(C)NC(=O)[C@@H]1C[C@@H]2CCCC[C@@H]2CN1C[C@@H](O)[C@H](Cc1ccccc1)NC(=O)[C@H](CC(N)=O)NC(=O)c1ccc2ccccc2n1,?,i,?,23µM*,21µM*,?
O=S(=O)(N/N=C1\CC(c2ccccc2)Oc2ccccc21)c1ccccc1 (centres undefined),2%,i,8%[9.22 µM],-11%,-9%,i
O=C1C=CC(=O)N1c1ccc2c(c1)C(NC(=O)C(F)(F)F)c1ccccc1-2 (centres undefined),?,/,8.2µM*,?,0%,/
COc1ccccc1C(NC(=O)C1CCN(CCOc2ccc(Cl)cc2)CC1)c1ccccn1 (centres undefined),/,i,/,?,?,i
Cn1nc(C(=O)Nc2cccc(C(=O)NC3CC3)c2)c2ccccc2c1=O,0%,i,-3%,5%,4%,i
COC(=O)Cn1c(=NC(=O)c2nc3ccccc3s2)sc2cc(S(N)(=O)=O)ccc21,?,i,-12%,14%,6%,?
SMILES,MCF10A rereplic,KB-V1 MDR tox,SW480 rerep,HT1080 IDH1KD tx,HT1080NT lethal,KB-3-1 cytotox
COc1cc(OC)c(/C=C/c2cc3c4ccccc4ccc3[n+](C)c2)c(OC)c1,/,i,/,/,/,8.2µM*
COc1ccc2[nH]c3c(N4CCC(O)(c5cccc(C(F)(F)F)c5)CC4)ncnc3c2c1,?,18µM*,?,21µM*,?,13µM*
CCOc1ccc(NC(=O)/C(C#N)=C/c2cn(CC(=O)O)c3ccccc23)cc1,?,i,-3%,0%,5%,i
CC1=C(SCc2ccccc2)C(=O)c2ccccc2C1=O,3.7µM*,?,3.7µM*,26µM*,9.2µM*,?
Cn1cnc2nc(Cl)nc(Cl)c21,7.3µM*,3.7µM*,1.3µM*,?,?,3.3µM*
COc1cccc2[nH]c3c(N4CCC(C(N)=O)CC4)ncnc3c12,-11%,i,-3%,12%,5%,i
CCn1cc(C(=O)N2CCN(c3ccccc3)CC2)c(=O)c2cc(S(=O)(=O)N(C)C3CCCCC3)ccc21,/,i,/,/,/,i
Cc1cccc(N2CCN(CCCNC(=O)C3CCCN(c4ncnc5c4nc4n5CCCCC4)C3)CC2C)c1 (centres undefined),?,?,?,16µM*,21µM*,?
CCn1c(/C=C\c2ccccc2C)nc2ccccc2c1=O,0%,?,19%,3%,-1%,i
O=C(N/N=C/c1ccc(Cl)cc1Cl)c1cccc(N2CCCC2=O)c1,-5%,i,-102%,-8%,-4%,i
N#Cc1nccnc1S(=O)(=O)c1cccs1,?,i,8%,?,21µM*,i
CCN(CC)CCn1c(NS(=O)(=O)c2ccc(C)cc2)nc2ccccc21,7%,21µM*,-6%,-2%,-7%,i
CSc1ccc(C(=O)c2[nH]c(=O)[nH]c2C)cc1,-1%,5.8µM*,-2%,11%,27%,i
O=S(=O)(NCC1OCCc2ccccc21)c1ccc(S(=O)(=O)N2CCOCC2)cc1 (centres undefined),-7%,21µM*,1%,1%,6%,i
Cc1ccc(NS(=O)(=O)c2ccc3c(c2)c(=O)n(C)c(=O)n3C)cc1F,23%,?,?,?,16µM*,18µM*
COc1ccc(CCNCc2c(OC)ccc3ccccc23)cc1OC,?,i,9%,?,?,i
